The text below walks through data of PubChem BioAssay AID488969 (Vanderbilt High Throughput Screening Facility, 2010).

In all, about 110,000 compounds were measured (“z-score”: median about -0.1, highest 2% from about 2 on). The sample as a whole holds a higher share of the highest values than the screen did. Activity calls are given as the source filed them.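 Rule for the calls: active = z-score in the third read window above 3 or below -3; inactive = the rest.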

In the test the target is Metabotropic glutamate receptor 8 (Rattus norvegicus) (UniProt P70579). As to the kind of experiment: mGluR8 Gi/Go-coupled signaling modulation – cell-based, rat, thallium flux, HTS, primary screen (AID 488969). Particulars: HEK293 rat mGluR8, GIRK (G protein-gated inwardly rectifying potassium channel) thallium flux, FluoZin2; at 10 µM; stronger effect = higher value; submaximal glutamate (EC20) added with thallium.
Chain of Metabotropic glutamate receptor 8 (Rattus norvegicus) (P70579 whole entry, looked up): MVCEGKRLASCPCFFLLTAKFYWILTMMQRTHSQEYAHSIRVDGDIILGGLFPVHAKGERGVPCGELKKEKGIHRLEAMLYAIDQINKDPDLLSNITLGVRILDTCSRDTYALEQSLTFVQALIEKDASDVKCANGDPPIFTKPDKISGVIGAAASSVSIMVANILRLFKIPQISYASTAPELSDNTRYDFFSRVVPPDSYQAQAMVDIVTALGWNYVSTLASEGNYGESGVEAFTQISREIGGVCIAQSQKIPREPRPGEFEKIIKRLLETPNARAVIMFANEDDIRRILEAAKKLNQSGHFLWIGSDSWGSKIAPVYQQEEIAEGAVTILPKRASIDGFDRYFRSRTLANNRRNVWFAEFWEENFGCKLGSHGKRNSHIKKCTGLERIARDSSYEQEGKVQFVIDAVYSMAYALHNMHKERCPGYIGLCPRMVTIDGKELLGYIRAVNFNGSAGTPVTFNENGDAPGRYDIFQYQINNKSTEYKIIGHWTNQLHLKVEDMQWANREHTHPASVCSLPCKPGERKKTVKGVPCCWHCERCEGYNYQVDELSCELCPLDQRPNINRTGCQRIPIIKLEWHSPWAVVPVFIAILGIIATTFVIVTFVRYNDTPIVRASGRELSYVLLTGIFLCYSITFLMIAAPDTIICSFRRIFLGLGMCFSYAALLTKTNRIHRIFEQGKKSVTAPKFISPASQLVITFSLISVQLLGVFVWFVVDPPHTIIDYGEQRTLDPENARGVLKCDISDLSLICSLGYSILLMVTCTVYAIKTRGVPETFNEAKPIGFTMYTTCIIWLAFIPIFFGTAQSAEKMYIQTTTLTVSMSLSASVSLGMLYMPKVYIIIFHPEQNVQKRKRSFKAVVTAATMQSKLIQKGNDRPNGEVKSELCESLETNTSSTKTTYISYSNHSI
`Cc1ccc(Nc2nc(N)nc(CC#N)n2)cc1`: the z-score was found to be 0.115.

Compound `CC(=O)c1ccc(N2CCN(C(=O)c3ccco3)CC2)c(F)c1` displayed a z-score of -0.0315. For `COc1ccc(C(=O)Nc2ccc(Cl)c(Cl)c2)c(OC)n1`, the z-score came out at -0.192. Compound `N#Cc1cccc(NC(=O)c2ccccc2C(=O)O)c1` yielded a z-score of -0.112. `CCC(C(=O)OCC(=O)Nc1ccc(Cl)c(S(=O)(=O)N(C)C)c1)c1ccccc1` (stereo not given) came in with a z-score of -2.23. For `CC1=CC(c2ccccc2)NC(=S)N1` (stereo not given) the value was -0.113; for `Cc1oc(-c2cccc(Cl)c2)nc1CN1CCC(C(=O)NCc2ccco2)CC1`, -4.86 (active); for `O=c1[nH]c2ccccc2n1C1CCCCC1`, -1.04. Regarding `O=C(N/N=C/c1ccc2cccc(OCc3ccccc3)c2n1)c1ccc(Br)cc1`, the z-score was 3.65 (active). For `O=C1CN=C(Nc2cccc(C(F)(F)F)c2)N1C1CCCC1` the value was -2.95; for `Cc1cccc(/C(N)=N/OC(=O)c2ccc(Cl)cc2Cl)c1`, -0.137; for `O=C(Nc1nnc(-c2ccc(Cl)cc2)o1)NC1CCCCC1`, -0.0226. The result for `Cc1cc(C(=O)N/N=C/c2cccnc2)c(C)o1` reads 0.000639; that for `Cc1ccc(-n2[nH]c(C)c(C=Nc3ccc(S(=O)(=O)Nc4nc(C)cc(C)n4)cc3)c2=O)c(C)c1`, -0.0925; that for `COc1ccc2nc(N3C(=O)/C(=C/c4ccc(Cl)cc4)NC3=S)sc2c1`, 6.84 (active). The result for `Cn1nnnc1SCC(=O)Nc1nc(-c2ccccc2)c(-c2ccccc2)o1` reads -0.0372; that for `CS(=O)(=O)c1ccc2nc(NC(=O)Nc3cccc(Cl)c3)sc2c1`, 0.135. `CCOC(=O)c1c(-c2ccccc2)csc1NC(=O)c1nn(CC)cc1Br` showed a z-score of -0.101. On to `CN(CCCC(=O)NCc1ccco1)S(=O)(=O)c1ccccc1`, for which the z-score was determined as 2.39. In turn, `O=C(O)CCC(=O)NC1CCCCC1` displayed a z-score of -0.0259. In turn, `Cc1ccc([N+](=O)[O-])cc1NC(=S)NC(=O)CC(C)(C)C` came in with a z-score of 0.834. With `Cc1ccccc1NCc1ccc(O)c2ncccc12`, the z-score is 0.65. Take `Cc1csc(SCC(=O)Nc2nc3ccccc3s2)n1`: the z-score is 3.3 (active). For `Cc1[nH]c2ccccc2c1C(=O)COC(=O)C1CC(=O)N(Cc2ccccc2)C1` (stereo not given) the value was -0.363; for `COc1ccc2[nH]c(C)c(CCN3C(=O)C4C5C=CC(C5)C4C3=O)c2c1` (stereo not given), -0.454.

Compound `Cc1nc(N2CCOCC2)c(C#N)c2c1COC(C)(C)C2` came in with a z-score of -0.387. `CCc1ccc(-n2cc(-c3ccc([N+](=O)[O-])cc3)[nH]c2=S)cc1`: the z-score came out at 0.69. On to `N#C/C(=C(/O)COC(=O)Cc1c[nH]c2ccccc12)c1nc2ccccc2[nH]1`, for which the z-score was -0.819.

For `CN(C)Cc1ccccc1C1(O)c2ccccc2CSc2ccccc21` (stereo not given), the z-score stood at -0.164. `O=C(O)CCCN1C(=O)/C(=C/c2ccc(-c3nc4ccccc4s3)o2)SC1=S`: the z-score is 0.773. For `CCCCCCCCc1nc(=S)[nH][nH]1`, the z-score is 15.3 (active).

Regarding `CNC(=O)c1sc(-c2ccccc2)nc1C`, the z-score is -0.396. The compound `CCOC(=O)c1cnc2c(C#N)c(C)nn2c1C` returned a z-score of 0.0622. The compound `CC(=O)N1CCN=C1SCc1ccccc1` returned a z-score of -0.898. In the case of `CCc1ccc(C2NC(C(=O)O)CS2)cc1` (stereo not given), the z-score is -0.258.

Compound `COc1cccc(CN(C)CC(=O)NC(=O)NCc2ccccc2)c1` displayed a z-score of 0.16. As to `CC1CC(C)CN(C(=S)Nc2ccc(SC(F)F)cc2)C1` (stereo not given), the z-score is 6.63 (active).

`CCn1c(Cc2ccc(OC)cc2)nnc1SCC(=O)N1CCN(c2ccccc2)CC1` returned a z-score of 0.352. `Cc1nn(-c2cc(C)c3ccccc3n2)c2c1CCC2`: the z-score is 0.557. In the case of `CCN1CCCC1CNC(=O)C1CCN(Cc2nc(-c3cccc(Br)c3)oc2C)CC1` (stereo not given), the z-score is 4.3 (active). For `O=C(/C=C/c1cccs1)Nc1ccc(Br)cn1`, the z-score was found to be -0.222. In turn, `COC(=O)c1cc(OC)c(OC)cc1NC(=O)Nc1ccc(OC)cc1` registered a z-score of -0.0386.

`Cc1c(C)n(C)c2ccc(C(=O)Nc3cccc4ccccc34)cc12`: the z-score was 0.368.

Take `CCCCOc1ccc(C(=O)OC2CC(C)N(C)CC2C)cc1` (stereo not given): the z-score was 3.48 (active). `Cc1ccccc1C(=O)NC(=S)NCCc1ccccc1`: the z-score is 6.68 (active). `CCCOC(=O)C1[C@H]2C(=O)N(C(C)c3ccc(OC)cc3)C[C@]23C=C[C@H]1O3` (stereo not given in full): the z-score is 0.656. The compound `CCSc1ncnc2sc3c(c12)CCC3` returned a z-score of -0.0891. For the compound `NC(Cc1ccc2nsnc2c1)C(=O)O` (stereo not given), the z-score was 0.179. `Cc1ccc(/C(O)=C/C(=O)C(=O)NNC(=O)C(O)(c2ccccc2)c2ccccc2)cc1` had a z-score of 2.44. `O=C(CSCc1ccccc1Br)N/N=C/c1ccc2c(c1)OCO2` had a z-score of -0.0558.

As for `Cc1ccc(C(=O)N/C(=C/c2ccco2)C(=O)Nc2cccc(C)c2)cc1`, the z-score was -0.287. Consider `Cc1c(C#N)c2ncn(CC#N)c(=O)c2n1-c1ccccc1`, for which the z-score is 3.28 (active). For `COc1ccc(CC(=O)NNC(=S)Nc2ccccc2)cc1Br` the value was 0.376. Compound `CCOC(=O)c1ccc(NC(=O)CSc2nnc(-c3cccs3)n2C)cc1` displayed a z-score of -0.387. In the case of `O=C1NN(c2ccccc2)C(=O)/C1=C/c1coc2ccccc2c1=O`, the z-score is -0.738. Turning to `O=C(NC(=S)Nc1cc([N+](=O)[O-])ccc1Cl)c1ccccc1`, the z-score was 12.9 (active). As to `CCCCNC(=S)NNC(=O)c1csc(C)c1C`, the z-score was 0.0325. In turn, `O=C(O)C1CCCN1C(=O)c1cccs1` (stereo not given) had a z-score of 0.319. As to `CCCCN(CCCC)C(=O)c1ccccc1NC(=O)CN1C(=O)c2ccccc2C1=O`, the z-score was -0.366.

In the case of `CC(=Nc1ccccc1)C1=C(O)CCCC1=O`, the z-score was determined as -0.104.

The compound `Cc1ccc(/C=C2/NC(=O)N(c3ccccc3)C2=O)o1` came in with a z-score of 0.187. `CCCCNC(=O)Cn1nc([N+](=O)[O-])c([N+](=O)[O-])c1C` came in with a z-score of -0.27. The compound `S=c1[nH]nc(-c2ccccc2)n1/N=C/c1cccs1` had a z-score of 0.587. `C=CCNC(=O)c1ccc(Cl)cc1Cl` registered a z-score of 0.206. As to `S=C(NN=C1CCCCCC1)Nc1ccc(Cl)cc1`, the z-score was 9.7 (active).

In turn, `CC(=O)NC1(C(F)(F)F)NC(=O)N(C2CCCCC2)C1=O` (stereo not given) returned a z-score of -0.137. The result for `N=c1sccn1CC(=O)Nc1cc(Cl)ccc1Oc1ccccc1` reads 1.02; that for `CCOc1ccc(N(CC(=O)NN=C2CCN(C)CC2)S(C)(=O)=O)cc1`, -0.0704; that for `O=C1NC(=O)C2(COC(c3cccnc3)OC2)S1` (stereo not given), 2.49. In turn, `CCCc1nc2sc3c(=O)n(N)cnc3c2c2c1CCCC2` had a z-score of -0.191. In the case of `Nc1ccc(-n2cnc3cc([N+](=O)[O-])ccc32)cc1`, the z-score was -0.118. As for `Cc1ccc(/C=C/C(=O)NC(=S)N2CCN(C)CC2)cc1`, the z-score amounted to -0.241. The result for `Cc1cc(C)nc(N/N=C/c2ccccc2OCc2cccc(Br)c2)n1` reads -0.027.

For `CSCCC(NS(=O)(=O)c1ccc2c(c1)oc(=O)n2C)C(=O)NC1CCCc2ccccc21` (stereo not given), the z-score is 0.148. The result for `COc1ccc(OCCC(=O)OCC(=O)NCc2ccccc2)cc1` reads -0.332; that for `CCCn1c(=N)n(CC(=O)OCC)c2ccccc21`, -0.118. `CC(C)(CNC(=O)/C=C/c1ccc(F)cc1)CNC(=O)/C=C/c1ccc(F)cc1` showed a z-score of -0.186. In turn, `COc1cccc(C(=O)CSc2nnnn2C)c1` showed a z-score of -0.273. `COc1ccc(-c2nc(NC(=O)CSc3nnc4ccccn34)ns2)cc1` showed a z-score of -0.0274. Regarding `COc1cccc(-c2cc(C(=O)N3CCN(Cc4ccccc4)CC3)no2)c1`, the z-score is 0.395. For `CC(C)Cn1c(-c2csc3ccccc23)n[nH]c1=S` the value was 0.509. For `COC(=O)c1c(NC(=S)NC(=O)c2ccco2)sc2c1CCCC2` the value was 3.53 (active). The compound `O=C(CCC(=O)OCc1ccc(Br)cc1)Nc1ccccc1` came in with a z-score of -0.0471. Compound `Cc1noc(C)c1S(=O)(=O)N1CCN(c2ccccc2)CC1` displayed a z-score of -0.073.

`Cc1cc(C)c(NC(=O)c2ccc(S(=O)(=O)N(C)C)cc2)c(C)n1` displayed a z-score of -1.73.

`O=C1Nc2ccccc2C12OCCO2` had a z-score of -0.0845. `O=C(NCc1ccc(Cl)cc1)C1C2C=CC3(CN(Cc4cccnc4)C(=O)C13)O2` (stereo not given): the z-score is 0.82. For `Cc1ccc(-n2[nH]c(C)c(C=Nc3ccc(S(=O)(=O)Nc4nccs4)cc3)c2=O)cc1` the value was -0.363; for `COCCNC(=O)c1cc2ncc(Br)cn2n1`, 0.00586; for `CCCCN(CCCNC(=O)C1CCN(S(=O)(=O)N2CCOCC2)CC1)Cc1ccccc1`, 2.95. Regarding `Cc1sc2nc(SCC(=O)NCc3ccco3)n(Cc3ccccc3)c(=O)c2c1C`, the z-score was determined as -0.304. For `O=c1c(-c2ccc(Cl)cc2)[n+]([O-])c2ccccc2n1O` the value was 14 (active). Regarding `COc1ccc(-c2[nH]ncc2/C=N\NC(=O)c2ccc(C(C)(C)C)cc2)cc1OC`, the z-score amounted to -0.413. As for `Cc1cc(C)cc(OCC(=O)N2N=C(C(F)(F)F)CC2(O)C(C)(C)C)c1` (stereo not given), the z-score was 4.9 (active). The result for `CN(C)CCNc1oc(-c2cccc(Cl)c2)nc1C#N` reads 2.54; that for `CN1CCN(C(=O)CN(Cc2ccc(Cl)cc2)S(C)(=O)=O)CC1`, 0.244. The result for `COc1ccccc1CNS(=O)(=O)c1c(C)[nH]c(=O)[nH]c1=O` reads 0.0871.

In turn, `CCOc1ccccc1-c1nc(C(N)=O)c2[nH]c(=O)n(-c3cccc(C)c3)c2n1` yielded a z-score of -1.43. For `CCN(CC)C(=O)Cn1nc(C)c2ccccc2c1=O` the value was -0.346; for `O=C(c1ccc(F)cc1)N1CCN(c2ncccn2)CC1`, -0.204.

`NC(=S)N=Nc1c(O)n(Cc2ccc(F)cc2)c2ccccc12`: the z-score is 1.76. `CCCCCNCc1ccc(Br)cc1` registered a z-score of -0.224. `O=C(Nc1ccc(Br)c(C(F)(F)F)c1)c1ccccc1` had a z-score of 0.42. On to `CN1CCN(C2=CC(=O)OC23CCCCC3)CC1`, for which the z-score is 0.371. `Cc1ccc(S(=O)(=O)NCCSCc2ccccc2)cc1`: the z-score is -0.24. `CC(=O)c1cccc(N(CC(=O)Nc2cccnc2)S(C)(=O)=O)c1` had a z-score of 0.179. As to `CCOC(=O)Nc1sc2c(c1C#N)CCCC2`, the z-score was 0.504.

Consider `Cc1ccc(NC(=O)COn2nnc3ccc(S(=O)(=O)N(C)C)cc32)cc1F`, for which the z-score is 3.29 (active). The result for `O=C(Nc1ccc(Cl)cn1)c1cccc(F)c1` reads 0.192; that for `CC(C)c1ccc(OCC(=O)Nc2ccc(OC(F)(F)F)cc2)cc1`, -0.173.
